Data published in ChEMBL document CHEMBL4513216, “Probing the Open Global Health Chemical Diversity Library for Multistage-Active Starting Points for Next-Generation Antimalarials” (ACS Infect Dis, 2020).
The whole screen tested about 69,000 compounds, of which about 8,600 (12%) showed an effect of 50% or more. The list comes from a sample in which strong results are over-represented; it also holds similar structures and randomly drawn compounds.

Tested on: Plasmodium berghei
Assay: Screen against P. berghei liver stage (PbLuc), transformed with Luciferase, at 10uM
Format: functional, HepG2
Conditions: tested at 10 uM

Point of comparison: `Cn1nccc1-c1ccc2nc(C3CCNCC3)nn2c1`, INHIBITION -3.33%. Against it:
- O=C1N(CC2CCCC2)CCC12CCN(c1ncc(F)cn1)CC2 — higher, 8.74%
- NC(=O)CN1CCC(NC(=O)COCCOc2ccccc2)CC1 — higher, 31.6%
- CC(=O)NCCC1CCCCN1S(=O)(=O)c1cccc(F)c1 (stereo unspecified) — lower, -40.5%
- CNC(=O)c1ccc(C2CN(C(=O)COC)CCO2)nc1 (stereo unspecified) — lower, -26.8%
- COCC(=O)N1CCOC(c2ccc(N(C)C)cn2)C1 (stereo unspecified) — higher, 50.1%
- COCC(=O)N1CCOC(c2cccc(-c3cncnc3)n2)C1 (stereo unspecified) — higher, 38.2%
- CCCC(=O)N1CCC(c2nc(O)c3c(n2)CCN(C2CCCC2)C3)C1 (stereo unspecified) — higher, 17.1%
- Cc1ccccc1OCCCC(=O)NC(C)c1nnc2n1CCC2 (stereo unspecified) — lower, -24.2%
- CNC(=O)[C@H]1C[C@@H]2CN(S(=O)(=O)Cc3ccccc3)C[C@@H]2N1C — lower, -15.7%
- O=C(N1CCOCC1)[C@@]12CCO[C@@H]1CCN(C1CCC1)C2 — higher, 16.8%
- Cc1ccsc1C(=O)N1C[C@@H]2CN(Cc3ccoc3)CCO[C@@H]2C1 — higher, 2.27%
- O=C(NCC(F)(F)F)C1CSCN1S(=O)(=O)c1ccc(F)cc1Cl (stereo unspecified) — lower, -19.6%
- COc1ncccc1CN1C[C@@H]2C[C@@H](C(=O)NCC3CC3)N(C)[C@@H]2C1 — higher, 27.2%
- CCCn1cc(-c2cc(-c3ccoc3)c(C#N)c(N)n2)c(C)n1 — lower, -24%
- CCCn1cc(-c2cc(-c3cc(CC)n[nH]3)c(C#N)c(N)n2)c(C)n1 — higher, 64.5%
- CCCn1cc(-c2cc(-c3c[nH]cn3)c(C#N)c(N)n2)c(C)n1 — lower, -8.47%
- Cc1ccc(O)c(CNC2CCCN(Cc3noc(C4CC4)n3)C2)n1 (stereo unspecified) — higher, 15.3%
- CC(C)NC(=O)CN(C)CC(=O)Nc1ccnn1C(C)C1CC1 (stereo unspecified) — lower, -164%
- Cc1nc(C)c(CC(=O)NCc2ccccc2F)s1 — higher, 31.3%
- Cc1nc(C)c(CC(=O)NCc2ccc(F)cc2)s1 — higher, -2.39%
- CC(=O)Nc1ccc(CNC(=O)CNCc2nnc(C)o2)cc1 — higher, 45.4%
- CC(=O)Nc1ccc(CNC(=O)CNCc2snnc2C)cc1 — higher, 52.2%
- CC(=O)Nc1ccc(CN(C)Cc2snnc2C)cc1 — higher, 34.6%
- CC(=O)Nc1ccc(CNC(=O)CNCc2sc(C)nc2C)cc1 — higher, 55.5%
- O=C(O)c1cc(S(=O)(=O)N2CCOc3ccccc32)ccc1Br — higher, 2.7%
- CN(C(=O)Cn1nc(-c2ccc(Br)cc2)ccc1=O)C1CCS(=O)(=O)C1 (stereo unspecified) — lower, -29.2%
- CC(C)c1cc(O)nc(C2CCCN2C(=O)C2CC2)n1 (stereo unspecified) — lower, -9.32%
- O=S(=O)(NCC1CCN(c2cnccn2)CC1)C1CC1 — higher, 27.5%
- Cc1nc(S(=O)(=O)N2CCCCc3ccccc32)cn1C — lower, -49.3%
- COc1cccc(CC(=O)N2CCC(c3ccn4nccc4n3)CC2)c1 — higher, 23.9%
- O=S(=O)(NCC1COCCO1)c1ccc(C2CCCCC2)cc1 (stereo unspecified) — higher, 74.5%
- O=C(NS(=O)(=O)c1ccc(C2CCCCC2)cc1)C1COCCO1 (stereo unspecified) — higher, 46.4%
- Cc1ccc(S(=O)(=O)NCC2CNCCOC2)cc1Cl (stereo unspecified) — lower, -95.7%
- Cc1cc(C)n(CC2CCCN2C(=O)c2cncnc2C)n1 (stereo unspecified) — higher, -2.1%
- O=C(CN1CCc2cncnc2C1)NC(c1ccccc1)C1CC1 (stereo unspecified) — higher, 24.4%
- FC(F)(F)COCCN1CCc2cncnc2C1 — higher, 64%
- Cc1ccc(C(NC(=O)CN2CCc3cncnc3C2)C2CC2)cc1 (stereo unspecified) — higher, 34.2%
- CCc1ncc2c(n1)CN(CC1CCCCO1)CC2 (stereo unspecified) — higher, 9.35%
- Cc1ncc2c(n1)CN(CCOCC(F)(F)F)CC2 — higher, 26.6%
- N#Cc1ccc(OCCN2CCc3cncnc3C2)cc1 — higher, 9.54%
- c1ncc2c(n1)CN(CC1CCCCO1)CC2 (stereo unspecified) — higher, 87.1%
- COCCCN1CCc2cncnc2C1 — higher, 40.3%
- CCOCCN1CCc2cncnc2C1 — higher, 53.3%
- Cc1ncc2c(n1)CN(CC1CCCCO1)CC2 (stereo unspecified) — higher, 3.17%
- O=C(CN1CCc2cncnc2C1)NC(C1CC1)C1CC1 — higher, 57%
- CC(C)OCCN1CCc2cncnc2C1 — higher, 24.4%
- Cn1nnc2c(N3CC(C(=O)NCc4ccccc4F)C3)ncnc21 — higher, 15.7%
- Cc1cnn(CC2CCCN2CCCS(=O)(=O)N(C)C)c1 (stereo unspecified) — higher, 2.97%
- N#Cc1ccc(C2CC(=O)Nc3c(C(=O)O)nsc32)cc1 (stereo unspecified) — lower, -38.7%
- CC(C)C(Sc1nnc(NC2CC2)s1)C(=O)NCc1cccnc1 (stereo unspecified) — lower, -26.7%
- Cc1noc(C)c1S(=O)(=O)NC(=O)COc1cccc(C(C)C)c1 — higher, 13.3%
- Nc1nc2c(s1)C(c1c(F)cccc1Cl)CC(=O)N2 (stereo unspecified) — higher, 30%
- CCNc1ncc(C(=O)N(C)C(C)c2ccc3c(c2)OCCO3)cn1 (stereo unspecified) — higher, 15.8%
- Cc1ccccc1-c1cncc(C2CCN(CCO)CC2)n1 — higher, 38.2%
- CCN(CC1COc2ccccc2O1)C(=O)C1=NN(C)C(=O)CC1 (stereo unspecified) — higher, 50.8%
- CN(CC1COc2ccccc2O1)C(=O)C1=NN(C)C(=O)CC1 (stereo unspecified) — higher, 25.7%
- CCCN(CC1COc2ccccc2O1)C(=O)C1=NN(C)C(=O)CC1 (stereo unspecified) — higher, 42.4%
- CCNC(=O)CCCC(=O)N1CCc2cc(Cl)cc(Cl)c2C1 — lower, -4.52%
- COC(=O)C1CCN(C(=O)Cn2ccc(-c3ccccc3)n2)CC1 — lower, -35%
- CN1CCO[C@H]2CN(C(=O)c3ccoc3)C[C@H]21 — higher, 54.4%
- O=C(c1ccoc1)N1C[C@@H]2OCCN(c3ncccn3)[C@@H]2C1 — lower, -4.32%
- CC(C)N1CCO[C@H]2CN(C(=O)c3ccoc3)C[C@H]21 — higher, 38.7%
- O=C(NCc1cc(-c2ccccc2)no1)NC1CCCCNC1=O (stereo unspecified) — lower, -24.8%
- O=C(c1n[nH]cc1Cl)N1CCCC(n2nnc3cc(F)ccc32)C1 (stereo unspecified) — higher, 38.8%
- N#CC1(C(=O)N2C[C@@H]3CC[C@H]2CN(Cc2ccncc2)C3)CCOCC1 — higher, 26.5%
- Cc1ccc(S(=O)(=O)N(C)Cc2cnccn2)cc1N(C)C — higher, 26%
- CN(CC(C)(C)C)S(=O)(=O)c1ccc(C(F)(F)F)nc1 — higher, 33.7%
- CN(Cc1cnccn1)S(=O)(=O)c1ccc(C(F)(F)F)nc1 — higher, 75.5%
- CN1CCN(C(=O)c2cn3ccsc3n2)[C@H]2CS(=O)(=O)C[C@H]21 — higher, 38.5%
- CN1CCCC1CNC(=O)CCCOc1ccc(Cl)cc1 (stereo unspecified) — higher, 24.665%
- O=C(c1ccsc1)N1C[C@@H]2CCN(C(=O)c3cscn3)[C@@H]2C1 — higher, 27.5%
- O=C(C1CCC1)N1CCC(c2ncc3c(n2)CCNC3)CC1 — lower, -12.9%
- CC1(C)CN(C(=O)CC2CCS(=O)(=O)CC2)C[C@]1(C)O — higher, 34.4%
- CC1(C)CC(CC(=O)N2CC(C)(C)[C@@](C)(O)C2)CC(C)(C)N1 — higher, 70.2%
- CCc1ccc(C(=O)N2CC[C@](C)(O)C(C)(C)C2)[nH]1 — lower, -10.6%
- CCN(CC)Cc1cc(C(=O)N2CC(C)(C)[C@@](C)(O)C2)c(C)o1 — higher, 35.7%
- CCCN1CCC(CC(=O)N2CC(C)(C)[C@@](C)(O)C2)CC1 — higher, 57.2%
- CC1(C)CN(C(=O)CC2CCC2)C[C@]1(C)O — higher, 47.4%
- CCc1cc(N[C@@H]2CC[C@@H](N)C2)n2nc(C)c(C)c2n1 — lower, -42.8%
- Cc1cc(C(=O)NCC(C)C)nn1C — higher, 37.9%
- O=C(NCc1cc2ccccc2[nH]1)C1CCCN(C(=O)N2CCCC2)C1 (stereo unspecified) — higher, 3.87%
- COC(=O)CC1c2cccnc2C(=O)N1Cc1ccccc1 (stereo unspecified) — higher, 36.6%
- CN(CC(=O)N1CCCC1)C(=O)Cc1csc(-c2ncccn2)n1 — higher, 30.057%
- O=C(c1cccc(F)c1)N1CCCN(Cc2cscn2)CC1 — lower, -75.2%
- Cc1cc(C)c2cc(CNC(C)C)c3nn(C)c(=O)n3c2c1 — higher, 64.9%
- Cc1cc(C)c2ncn(CCC(C)O)c(=O)c2c1 (stereo unspecified) — higher, 6.28%
- CCCn1cnnc1CNC1CCCC1 — higher, 9.91%
- Cc1cc(C)c2c(OCC(=O)NC(C)C)nn(C)c2n1 — higher, 37.1%
- Cc1nn(C)c(C)c1CC(=O)NCc1ccnc(OC2CCCC2)c1 — higher, 25.3%
- Cc1cc(C)c2cc(CNC3CCCCC3)c3nn(C)c(=O)n3c2c1 — higher, 73.8%
- Cc1noc2ncc(C(=O)NCC3CCCO3)cc12 (stereo unspecified) — lower, -17.45%
- Cc1cc(NCC2CCCO2)cc(=O)n1C (stereo unspecified) — higher, 29.3%
- Cc1cc(C)c2cc(CNCC3CCCO3)c3nn(C)c(=O)n3c2c1 (stereo unspecified) — higher, 55.2%
- Cc1csc(N2CCC(CCN3CCCC3=O)CC2)n1 — lower, -40.5%
- COc1ccc2c3c1CN(S(C)(=O)=O)CC3=CC(C)(C)CO2 — higher, 29.8%
- Cn1ncc2c(=O)[nH]c(CN3CCCC3c3ccsc3)nc21 (stereo unspecified) — lower, -19.6%
- CNC(=O)[C@H]1C[C@H]2OCC[C@H]2N(CC2CC2)C1 — higher, 10.5%
- O=C([C@H]1C[C@H]2OCC[C@H]2N(CC2CCOCC2)C1)N1CCCCO1 — higher, 50.9%
- CNC(=O)[C@H]1C[C@H]2OCC[C@H]2N(CC2CCOCC2)C1 — higher, 10.5%
- O=C([C@H]1C[C@H]2OCC[C@H]2N(CC2CC2)C1)N1CCCC1 — higher, 82.2%
- O=C([C@H]1C[C@H]2OCC[C@H]2N(CC2CC2)C1)N1CCCCO1 — higher, 29.9%
- O=C([C@H]1C[C@H]2OCC[C@H]2N(C(=O)C2CCOCC2)C1)N1CCCCO1 — higher, 28.3%
- O=C([C@H]1C[C@H]2OCC[C@H]2N(CC2CCOCC2)C1)N1CCCC1 — higher, 76.3%
- O=C([C@H]1C[C@@H]2[C@@H](C1)OCCN2CC1CC1)N1CCCC1 — higher, 5.36%
- O=C(NC1CC1)[C@H]1C[C@H]2OCC[C@H]2N(CC2CCOCC2)C1 — higher, 25.4%
